# Measured values taken from PubChem BioAssay.
# The source made the active and inactive calls. Unless noted, the rule behind the calls is not given here.
# Columns and labels:
# [1] = tested on: Botulinum neurotoxin type F light chain protease (Clostridium botulinum); assay: Clostridium botulinum type F light chain protease inhibitors, microsphere substrate cleavage, validation (AID 588459); settings: multiplex microsphere protease substrate cleavage assay, flow cytometry; at 10 µM; stronger effect = higher value
# [2] = target: Botulinum neurotoxin type A (Clostridium botulinum) (UniProt P0DPI0); assay: BoNT/A light chain protease inhibitors, biochemical, multiplex microsphere flow cytometry, validation set (AID 588460); settings: at 10 µM, stronger effect = higher value
# Sequence of Botulinum neurotoxin type A (Clostridium botulinum) (P0DPI0 whole entry, looked up): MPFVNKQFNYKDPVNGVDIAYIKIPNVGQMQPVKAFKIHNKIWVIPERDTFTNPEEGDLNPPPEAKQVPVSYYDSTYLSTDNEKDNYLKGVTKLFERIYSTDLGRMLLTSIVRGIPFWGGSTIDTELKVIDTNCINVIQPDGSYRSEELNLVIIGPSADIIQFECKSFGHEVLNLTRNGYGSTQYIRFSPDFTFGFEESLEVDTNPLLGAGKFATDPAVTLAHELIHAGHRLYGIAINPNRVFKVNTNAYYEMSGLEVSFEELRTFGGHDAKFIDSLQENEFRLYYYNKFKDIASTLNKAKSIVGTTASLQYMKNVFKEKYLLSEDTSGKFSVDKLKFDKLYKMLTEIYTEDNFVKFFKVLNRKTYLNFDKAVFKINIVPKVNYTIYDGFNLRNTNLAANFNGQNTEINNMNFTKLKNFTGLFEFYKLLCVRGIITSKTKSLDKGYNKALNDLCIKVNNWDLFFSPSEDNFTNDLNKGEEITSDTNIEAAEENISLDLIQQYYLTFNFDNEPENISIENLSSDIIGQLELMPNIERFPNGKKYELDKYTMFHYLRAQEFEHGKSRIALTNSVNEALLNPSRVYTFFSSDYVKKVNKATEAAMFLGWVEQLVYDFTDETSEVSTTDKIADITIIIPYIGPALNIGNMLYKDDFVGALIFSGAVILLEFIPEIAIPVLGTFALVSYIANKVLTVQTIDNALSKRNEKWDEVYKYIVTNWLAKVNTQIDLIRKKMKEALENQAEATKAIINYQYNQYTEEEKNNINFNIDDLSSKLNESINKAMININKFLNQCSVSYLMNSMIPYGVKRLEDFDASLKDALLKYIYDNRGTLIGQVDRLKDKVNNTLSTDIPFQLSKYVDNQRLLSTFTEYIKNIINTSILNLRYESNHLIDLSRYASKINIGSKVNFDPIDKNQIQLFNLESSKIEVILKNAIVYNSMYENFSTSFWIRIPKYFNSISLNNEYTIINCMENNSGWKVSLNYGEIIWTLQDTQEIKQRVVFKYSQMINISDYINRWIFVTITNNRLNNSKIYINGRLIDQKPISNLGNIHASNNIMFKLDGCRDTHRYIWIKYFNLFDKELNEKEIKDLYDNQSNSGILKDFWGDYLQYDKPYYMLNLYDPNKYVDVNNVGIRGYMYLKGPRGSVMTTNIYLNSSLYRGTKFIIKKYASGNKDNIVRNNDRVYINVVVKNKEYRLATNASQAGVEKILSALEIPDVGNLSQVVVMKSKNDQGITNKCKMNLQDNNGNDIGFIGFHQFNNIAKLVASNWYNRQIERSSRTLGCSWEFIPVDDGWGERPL
# [3] = hit retest on RPL19A-GFP reporter strain – cell-based, S. cerevisiae, flow cytometry, cherry picks, mother/daughter gates, confirmation (AID 2270;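 active = GFP response below 50% of the DMSO control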); settings: 3 h, at 10 µM, stronger effect = lower value, 100 = same GFP as DMSO wells
# [4] = yeast TOR pathway reporter LAP4-GFP change – cell-based, cherry picks, flow cytometry, mother/daughter gates, confirmation (AID 2271;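 active = GFP response above 150% of the DMSO control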;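 note: ratio of sample to DMSO plate mean so 100% equals DMSO level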); settings: S. cerevisiae LAP4-GFP strain, 3 h, at 10 µM, stronger effect = higher value
# [5] = TOR pathway CIT2 reporter hit retest – S. cerevisiae, GFP fusion, cherry picks, mother/daughter gates, confirmation (AID 2274;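 active = GFP response above 150% of the DMSO level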); settings: S. cerevisiae CIT2-GFP strain, flow cytometry, 3 h, at 10 µM, stronger effect = higher value
# [6] = reduced mouse 2C T cell binding to pMHC/ICAM-1 vesicles – MLPCN validation set, flow cytometry, LFA-1/ICAM-1 modulator project, pilot screen (AID 2523;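 active = response below a set limit, under 55% cells CD8-positive and vesicle-bound, and CD8 cells' 90th-percentile brightness under 279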;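 for vesicle binding response: mean PE anti-B7-1 fluorescence of CD8+ cells relative to row control; 100% = QL9-loaded vesicles with DMSO vehicle in the same plate row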); settings: 2C mouse CD8+ T cells, at 7 µM, stronger effect = lower value; double positive events: measured here: CD8+/vesicle+ event percentage
# [7] = target: Integrin beta-1 (Homo sapiens) + Integrin alpha-4 (Homo sapiens) (UniProt P13612+P05556); assay: alpha4beta1 integrin LIBS antibody binding reduction – U937 cells, HUTS-21 mAb, flow cytometry, validation set, VLA-4 allosteric modulator project, pilot screen (AID 2674;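 active = inhibition above 50%, about 3 SD of the validation set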;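 note: antibody binding induced by the VLA-4 ligand LDV present at three times its Kd; 0% = LDV ligand with antibody and no compound and 100% = antibody without LDV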); settings: HUTS-21 LIBS mAb binding, at 6.7 µM, stronger effect = higher value
# [8] = calorie-restriction mimetic ROS inhibitors, yeast – validation compound set, pilot screen (AID 2706;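 active = superoxide response below 65% of plate, a cut near 3 SD across the whole screen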;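 note: yeast exposed to compound for one week at 30 degrees C before staining; 100% = mean of all compound wells on the same plate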); settings: S. cerevisiae aging, superoxide DHE fluorescence; at 10 µM; stronger effect = lower value
# [9] = target: Beta-adrenergic receptor kinase 1 (Homo sapiens) (UniProt P25098); assay: GRK2 binders displacing RNA aptamer, biochemical, validation, human GRK2, bead flow cytometry (AID 488806;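 active = aptamer binding inhibition above 30%, about 3 SD of noise from non-fluorescent compounds; inactive = inhibition at or below 30%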); settings: bead-bound GRK2, FAM-aptamer displacement, at 10 µM, stronger effect = higher value
# Sequence of Beta-adrenergic receptor kinase 1 (Homo sapiens) (P25098 whole entry, looked up): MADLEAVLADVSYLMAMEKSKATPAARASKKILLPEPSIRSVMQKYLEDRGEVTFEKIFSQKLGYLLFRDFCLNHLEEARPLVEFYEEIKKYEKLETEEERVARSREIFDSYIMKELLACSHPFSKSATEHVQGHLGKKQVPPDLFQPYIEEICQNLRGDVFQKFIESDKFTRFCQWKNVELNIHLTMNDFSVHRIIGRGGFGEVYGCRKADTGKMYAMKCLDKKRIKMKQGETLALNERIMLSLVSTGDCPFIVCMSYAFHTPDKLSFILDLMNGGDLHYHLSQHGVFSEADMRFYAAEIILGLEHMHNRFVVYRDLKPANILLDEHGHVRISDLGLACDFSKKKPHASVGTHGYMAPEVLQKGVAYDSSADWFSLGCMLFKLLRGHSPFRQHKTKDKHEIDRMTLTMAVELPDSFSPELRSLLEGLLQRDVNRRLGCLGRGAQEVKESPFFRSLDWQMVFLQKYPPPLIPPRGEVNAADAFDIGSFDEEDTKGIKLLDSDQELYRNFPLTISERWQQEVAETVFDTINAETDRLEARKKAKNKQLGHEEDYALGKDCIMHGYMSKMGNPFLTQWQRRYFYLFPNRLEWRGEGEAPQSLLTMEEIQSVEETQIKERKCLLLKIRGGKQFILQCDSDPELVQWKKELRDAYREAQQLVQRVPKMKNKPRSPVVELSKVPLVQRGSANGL
# [10] = target: AP-2 complex subunit beta (Homo sapiens) (UniProt P63010); assay: beta-arrestin/AP2 interaction blockers – biochemical, validation set, GST-AP2 beads, flow cytometry, pilot screen (AID 504541;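 active = inhibition above 54%, about 3 SD of non-fluorescent compounds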;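 note: AP2 carries R879A mutation and is captured from E. coli lysate; bead-bound FITC arrestin peptide fluorescence measuring arrestin peptide binding to AP2; 0% = DMSO wells and 100% = excess unlabeled arrestin peptide control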); settings: FITC arrestin peptide, at 10 µM, stronger effect = higher value
# Sequence of AP-2 complex subunit beta (Homo sapiens) (P63010 whole entry, looked up, one chain of several): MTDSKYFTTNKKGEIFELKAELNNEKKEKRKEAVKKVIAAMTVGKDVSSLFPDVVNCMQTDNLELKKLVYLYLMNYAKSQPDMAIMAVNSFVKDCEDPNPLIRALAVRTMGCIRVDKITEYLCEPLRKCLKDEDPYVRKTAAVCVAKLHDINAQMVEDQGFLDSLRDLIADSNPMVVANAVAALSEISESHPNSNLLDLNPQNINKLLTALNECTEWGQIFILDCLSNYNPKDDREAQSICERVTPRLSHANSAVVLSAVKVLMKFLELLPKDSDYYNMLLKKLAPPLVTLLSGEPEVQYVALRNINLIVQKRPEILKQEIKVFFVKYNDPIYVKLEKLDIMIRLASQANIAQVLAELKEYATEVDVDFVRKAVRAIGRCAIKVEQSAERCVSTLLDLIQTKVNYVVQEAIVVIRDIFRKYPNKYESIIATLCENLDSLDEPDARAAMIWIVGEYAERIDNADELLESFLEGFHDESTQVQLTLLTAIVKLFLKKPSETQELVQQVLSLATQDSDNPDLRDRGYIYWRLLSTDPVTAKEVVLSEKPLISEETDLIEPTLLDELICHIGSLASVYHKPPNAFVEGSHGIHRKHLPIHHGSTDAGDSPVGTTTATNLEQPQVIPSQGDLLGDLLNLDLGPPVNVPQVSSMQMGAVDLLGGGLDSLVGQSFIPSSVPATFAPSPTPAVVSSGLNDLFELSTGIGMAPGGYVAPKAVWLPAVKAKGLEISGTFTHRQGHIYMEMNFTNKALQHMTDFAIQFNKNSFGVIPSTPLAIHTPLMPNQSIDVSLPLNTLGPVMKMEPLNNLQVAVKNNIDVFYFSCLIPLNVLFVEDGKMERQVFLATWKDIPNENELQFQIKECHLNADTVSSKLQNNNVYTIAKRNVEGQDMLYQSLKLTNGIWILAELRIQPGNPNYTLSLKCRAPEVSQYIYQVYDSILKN
# [11] = cytosolic pH regulators acting via V-ATPase – S. cerevisiae, pHLuorin, HTS validation (AID 504600; in the data active = response above about 15%;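 note: plate controls were DMSO for no effect and reference compound for full effect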); settings: V-ATPase proton transport, at 10 µM, stronger effect = higher value
# [12] = tested on: anti-desmoglein-3 scFv antibody binding to human DSG3; assay: blockers of pathogenic pemphigus antibody–desmoglein-3 binding – biochemical, validation compound set, bead-based, flow cytometry, pilot screen (AID 588368;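 active = binding below the plate cutoff, the plate median minus 3 SD, with a reading above zero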;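 note: signal is the median channel fluorescence of bead-bound GFP antibody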); settings: Protein G beads, DSG3-Fc, scFv-GFP binding, at 10 µM, stronger effect = lower value
# [13] = target: Lethal factor (Bacillus anthracis) (UniProt P15917); assay: Bacillus anthracis lethal factor inhibition, microsphere flow cytometry protease assay, validation at 10 µM (AID 588461); settings: multiplex microsphere protease cleavage assay, stronger effect = higher value
# Sequence of Lethal factor (Bacillus anthracis) (P15917 whole entry, looked up): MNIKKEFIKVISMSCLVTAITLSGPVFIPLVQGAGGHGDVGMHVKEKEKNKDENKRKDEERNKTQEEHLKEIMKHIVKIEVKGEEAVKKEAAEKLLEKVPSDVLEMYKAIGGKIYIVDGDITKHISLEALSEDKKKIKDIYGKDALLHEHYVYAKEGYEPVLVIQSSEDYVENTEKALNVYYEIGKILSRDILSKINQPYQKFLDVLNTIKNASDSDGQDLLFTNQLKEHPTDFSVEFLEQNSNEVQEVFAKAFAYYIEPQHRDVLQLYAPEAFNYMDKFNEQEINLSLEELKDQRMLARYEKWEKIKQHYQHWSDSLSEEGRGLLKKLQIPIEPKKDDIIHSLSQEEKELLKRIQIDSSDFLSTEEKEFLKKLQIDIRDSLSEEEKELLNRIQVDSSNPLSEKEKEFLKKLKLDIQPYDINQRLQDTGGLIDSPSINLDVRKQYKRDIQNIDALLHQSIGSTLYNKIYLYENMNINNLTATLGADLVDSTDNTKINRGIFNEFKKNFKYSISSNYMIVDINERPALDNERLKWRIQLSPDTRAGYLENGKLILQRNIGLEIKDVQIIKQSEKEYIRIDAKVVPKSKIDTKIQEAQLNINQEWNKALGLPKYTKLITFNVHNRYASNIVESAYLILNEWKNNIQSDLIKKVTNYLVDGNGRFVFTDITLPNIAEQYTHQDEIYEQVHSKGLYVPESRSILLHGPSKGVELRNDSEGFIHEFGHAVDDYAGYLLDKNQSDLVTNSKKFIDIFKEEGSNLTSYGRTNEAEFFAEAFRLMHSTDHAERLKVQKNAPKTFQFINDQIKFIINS
# [14] = Nile Red efflux blockade in pump-expressing yeast – validation compound set, multiplex, phenotypic, pilot screen (AID 588506;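 active = efflux inhibition above 0.42, the validation set average plus 4 SD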;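 note: Nile Red retained in cells so higher fluorescence means more efflux inhibition; 0 = negative control wells and 1 = enniatin B 25 µM full block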); settings: S. cerevisiae pump-expressing triplex, Nile Red efflux flow cytometry; at 10 µM; stronger effect = higher value
# [15] = target: ATP-binding cassette sub-family B member 6 (Homo sapiens) (UniProt Q9NP58); assay: blockers of ABCB6-driven porphyrin uptake – K562-ABCB6 cells, flow cytometry, validation set, pilot screen (AID 588550;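 active = inhibition above the screen-wide mean plus 3 SD, about 51%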;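 note: 0% = DMSO wells and 100% = benzethonium chloride 70 µM positive control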); settings: K562-ABCB6 porphyrin accumulation, 1 h, at 10 µM, stronger effect = higher value
# Sequence of ATP-binding cassette sub-family B member 6 (Homo sapiens) (Q9NP58 whole entry, looked up): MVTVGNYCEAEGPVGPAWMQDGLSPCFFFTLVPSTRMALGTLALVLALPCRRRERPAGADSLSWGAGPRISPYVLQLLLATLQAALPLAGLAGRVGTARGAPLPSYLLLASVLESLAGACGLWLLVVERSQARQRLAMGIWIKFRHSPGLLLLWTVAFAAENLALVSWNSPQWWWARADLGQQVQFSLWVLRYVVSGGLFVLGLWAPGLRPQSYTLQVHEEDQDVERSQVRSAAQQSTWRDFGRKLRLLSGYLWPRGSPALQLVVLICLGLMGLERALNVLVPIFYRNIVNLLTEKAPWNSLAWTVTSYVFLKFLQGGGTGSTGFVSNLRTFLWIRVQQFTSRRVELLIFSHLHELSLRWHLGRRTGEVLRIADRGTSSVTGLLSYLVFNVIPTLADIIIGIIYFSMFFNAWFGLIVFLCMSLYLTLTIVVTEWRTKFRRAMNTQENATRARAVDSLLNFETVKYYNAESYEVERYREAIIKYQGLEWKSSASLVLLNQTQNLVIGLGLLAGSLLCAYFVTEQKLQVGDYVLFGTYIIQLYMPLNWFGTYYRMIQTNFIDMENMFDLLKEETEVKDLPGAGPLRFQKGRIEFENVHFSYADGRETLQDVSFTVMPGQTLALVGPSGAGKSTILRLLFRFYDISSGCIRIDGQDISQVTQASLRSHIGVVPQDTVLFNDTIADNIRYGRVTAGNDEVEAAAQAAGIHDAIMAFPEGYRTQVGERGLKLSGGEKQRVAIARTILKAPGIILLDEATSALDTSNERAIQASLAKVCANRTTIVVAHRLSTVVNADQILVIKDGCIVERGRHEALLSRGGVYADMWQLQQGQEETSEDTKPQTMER
# [16] = AML differentiation inducers, ER-HoxA9 marrow cells – cell-based, GFP/MAC1 double positive, flow cytometry, validation set, primary screen (AID 588685;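 active = differentiation response of at least 50%, scaled between solvent and reference control, from cells with both markers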;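 note: compound exposure lasts four days before antibody staining and flow analysis; 0% = DMSO wells and 100% = 5 µM fulvestrant positive control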); settings: stronger effect = higher value
# [17] = measured here: mother cell gate
# [18] = measured here: daughter cell gate response
# [19] = measured here: mother cell gate response
# [20] = measured here: daughter cell gate
structure (smiles),measurement,setting,value
CS(=O)(=O)Nc1ccc([N+](=O)[O-])cc1Oc1ccccc1,inhibition,[1],0% (inactive)
same,inhibition,[2],-0.9% (inactive)
O=C1NC(=S)N(c2ccccc2)C(=O)/C1=C/c1ccco1,GFP response vs DMSO,[3],98.8% (inactive)
same,GFP response vs DMSO,[3]; [17],91.4%
same,GFP response relative to DMSO,[4],112% (inactive)
same,GFP response relative to DMSO,[4]; [18],116%
same,GFP response relative to DMSO,[4]; [19],111%
same,"GFP response, % of DMSO",[5],84.8% (inactive)
same,"GFP response, % of DMSO",[5]; [17],65.5%
CC12CCC3C(CC=C4CC5(CCC43C)OCCO5)C1CCC2=O (stereo not drawn),double positive events,[6],65.4%
same,vesicle binding response,[6],179% (inactive)
same,inhibition,[7],-9.06% (inactive)
same,superoxide response (% of plate),[8],95.3% (inactive)
same,aptamer binding inhibition,[9],3% (inactive)
same,inhibition,[10],-3.19% (inactive)
same,response,[11],0.24% (inactive)
same,binding (% of control),[12],108% (inactive)
same,inhibition,[1],4.6% (inactive)
same,inhibition,[2],-0.8% (inactive)
same,inhibition,[13],3.9% (inactive)
same,efflux inhibition (fraction of control),[14],-0.24 (inactive)
same,inhibition,[15],15% (inactive)
same,differentiation response,[16],-4.09% (inactive)
Cc1cc(C=C2C(=O)N(C)C(=S)N(C)C2=O)c(C)n1-c1ccncc1,GFP response vs DMSO,[3],92.8% (inactive)
same,GFP response vs DMSO,[3]; [20],91.1%
same,GFP response vs DMSO,[3]; [17],88.6%
same,GFP response relative to DMSO,[4],114% (inactive)
same,GFP response relative to DMSO,[4]; [18],108%
same,GFP response relative to DMSO,[4]; [19],117%
same,"GFP response, % of DMSO",[5],69.1% (inactive)
same,"GFP response, % of DMSO",[5]; [20],70.3%
same,"GFP response, % of DMSO",[5]; [17],64.4%
Cc1ccc(/C=C2\C(=O)NC(=O)N(CC3CCCO3)C2=O)s1 (stereo not drawn),GFP response vs DMSO,[3],92.7% (inactive)
same,GFP response vs DMSO,[3]; [20],95.9%
same,GFP response vs DMSO,[3]; [17],94.8%
same,GFP response relative to DMSO,[4],102% (inactive)
same,GFP response relative to DMSO,[4]; [18],102%
same,GFP response relative to DMSO,[4]; [19],104%
same,"GFP response, % of DMSO",[5],82.6% (inactive)
same,"GFP response, % of DMSO",[5]; [20],86.2%
same,"GFP response, % of DMSO",[5]; [17],79.5%
CCCC(=O)OCC[N+](C)(C)C,double positive events,[6],63.6%
same,vesicle binding response,[6],145% (inactive)
same,inhibition,[7],14.2% (inactive)
same,superoxide response (% of plate),[8],92.5% (inactive)
same,aptamer binding inhibition,[9],4% (inactive)
same,inhibition,[10],5.57% (inactive)
same,response,[11],5.81% (inactive)
same,binding (% of control),[12],108% (inactive)
same,inhibition,[1],-3.8% (inactive)
same,inhibition,[2],-2.9% (inactive)
same,inhibition,[13],1.4% (inactive)
same,efflux inhibition (fraction of control),[14],-0.06 (inactive)
same,inhibition,[15],13% (inactive)
same,differentiation response,[16],2.46% (inactive)
Cc1c2ccncc2c(C)c2c1[nH]c1ccccc12,double positive events,[6],61%
same,vesicle binding response,[6],710% (inactive)
same,superoxide response (% of plate),[8],84.9% (inactive)
same,aptamer binding inhibition,[9],-5% (inactive)
same,inhibition,[10],5.87% (inactive)
same,response,[11],-2.57% (inactive)
same,binding (% of control),[12],180% (inactive)
same,inhibition,[1],2.4% (inactive)
same,inhibition,[2],2.8% (inactive)
same,inhibition,[13],2% (inactive)
same,efflux inhibition (fraction of control),[14],0.3 (inactive)
same,differentiation response,[16],18% (inactive)
NC12CC3CC(CC(C3)C1)C2,inhibition,[1],-1.1% (inactive)
same,inhibition,[2],-0.6% (inactive)
O=c1oc2ccccc2c(O)c1[C@H]1c2ccc(O)cc2Oc2c1c(=O)oc1ccccc21,GFP response vs DMSO,[3],108% (inactive)
same,GFP response vs DMSO,[3]; [20],96.1%
same,GFP response vs DMSO,[3]; [17],98.9%
same,GFP response relative to DMSO,[4],190% (active)
same,GFP response relative to DMSO,[4]; [18],167%
same,GFP response relative to DMSO,[4]; [19],192%
same,"GFP response, % of DMSO",[5],76.9% (inactive)
same,"GFP response, % of DMSO",[5]; [20],78.5%
same,"GFP response, % of DMSO",[5]; [17],71.9%
